Test results published in PubChem BioAssay (NCATS).
Inconclusive results are not listed. Where a call stands in place of a potency, no number is given. Active and inactive are the calls of the source. Calls follow the shape of the dose curve; as a rule, active = well fitted inhibition curve with a large enough effect; inconclusive = small, poorly fitted or top-dose-only effect; inactive = flat fitted curve, though single readings scatter.

These molecules were tested on CRL-7250 (assay: qHTS assay to identify novel small-molecules to repurpose for Merkel cell carcinoma treatment (AID 1296009; also: nearly all actives have a fitted effect of over 60% in size)). Settings: MCC and control cell lines, CellTiter-Glo viability, 72 h; series mostly up to 92 µM.
How it was run: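 Cells were incubated with compound for 72 hr at 37 degree celsius before CellTiter-Glo addition. Luminescence was normalized with no-cell wells as full cytotoxicity and DMSO as baseline.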

| SMILES | Potency | outcome |
| --- | --- | --- |
| COc1cc(C2Oc3c(OC)cc(/C=C/C(=O)OC[C@H]4O[C@@H](OC(C)(C)C(=O)O)[C@H](O)[C@@H](O)[C@@H]4O)cc3C2CO)ccc1O (stereo not given in full) | inactive |  |
| CC(O)C/C=C/C=C/C(=O)OC1C=C2COC(=O)C2(O)C2(C)CCCC(C)(C)C12 (stereo not given) | inactive |  |
| CCC(C)/C=C(C)/C=C/C1=CC2=C(Cl)C(=O)C(C)(OC(C)=O)C(=O)C2=CN1C1CCCCN(C(CCC(N)=O)C(=O)O)C1=O (stereo not given) | inactive |  |
| O=c1ccn(C2OC(CO)C(O)C2O)c(=O)[nH]1 (stereo not given) | inactive |  |
| O=C(OC[C@@]1(O)CO[C@@H](O[C@H]2[C@H](Oc3ccc(O)cc3)O[C@H](CO)[C@@H](O)[C@@H]2O)[C@@H]1O)c1ccc(O)cc1 | inactive |  |
| C[C@@H](NC(=O)C(=O)c1c[nH]c2ccc([N+](=O)[O-])cc12)c1ccccc1 | inactive |  |
| CC(=O)OC1C(C)C2C(OC3OC(CO)C(O)C(O)C3O)OC=C(C(=O)O)C2C1OC(=O)c1ccccc1 (stereo not given) | inactive |  |
| COc1c2c(c(C)c3c1C(=O)OC3)OC1(C)CC(O)C(C(C)(C)O)C(C)(CCC(=O)O)C1C2 (stereo not given) | inactive |  |
| CC/C=C\CC1C(CC(=O)O)CCC1OC1OC(CO)C(O)C(O)C1O (stereo not given) | inactive |  |
| CNC(=O)c1ccc2cc([C@@]3(O)CCn4cncc43)ccc2c1 | inactive |  |
| COc1ccccc1CN[C@H]1CCCN[C@H]1c1ccccc1 | inactive |  |
| COc1cccc(OC)c1-c1cc(C(=O)N[C@@H](CC(C)C)C(=O)O)nn1-c1ccnc2cc(Cl)ccc12 | inactive |  |
| O=C(/C=C/c1ccc(O)c(O)c1)OC[C@H]1O[C@@H](OC2CCCCC2O)[C@H](O)[C@@H](O)[C@@H]1O (stereo not given in full) | inactive |  |
| CC[C@H]1OC(=O)[C@H](C)[C@@H](OC2C[C@@](C)(OC)[C@@H](O)[C@H](C)O2)[C@H](C)[C@@H](OC2O[C@H](C)C[C@H](NC)[C@H]2O)[C@](C)(O)C[C@@H](C)CN(C)[C@H](C)[C@@H](O)[C@]1(C)O (stereo not given in full) | inactive |  |
| O=C(O)Cn1nnc(-c2ccc(CN(CCCCOc3ccc(CN4CCCC4)cc3)CCc3ccccc3)cc2)n1 | inactive |  |
| CC1=C2C[C@H]3O[C@@]3(C)CCC3O[C@@]3(C)C[C@@]2(O)OC1=O (stereo not given in full) | inactive |  |
| CC(C)(C)C1CCN(C(=O)n2ncc(C(O)(c3ccccc3)c3ccccc3)n2)CC1 | inactive |  |
| C/C1=C\CC[C@H](C)CCO[C@@H]2O[C@H](CO[C@@H]3OC[C@](O)(COC1=O)[C@H]3O)[C@@H](O)[C@H](O)[C@H]2O | inactive |  |
| CC1=CC(=O)CC(C)(C)C1(O)CCC(C)O (stereo not given) | inactive |  |
| COc1cc(/C=C/C(=O)O[C@H]2[C@H](O)[C@@H](CO)O[C@@]2(CO)O[C@H]2O[C@H](COC(=O)c3ccc(O)cc3)[C@@H](O)[C@H](O)[C@H]2O)cc(OC)c1OC | inactive |  |

| SMILES | Potency | outcome |
| --- | --- | --- |
| COC(=O)C1=CO[C@@H](O[C@@H]2O[C@H](CO)[C@@H](O)[C@H](O)[C@H]2O)[C@H]2[C@@H]1[C@H](O)C[C@]2(C)O | inactive |  |
| CC(C)CC(=O)n1cc(C(N)=O)c(=O)cc1C(O)c1ccccc1 (stereo not given) | inactive |  |
| C[C@@H]1C[C@H]2OC(=O)[C@@]3(C)CCC[C@](C)(C23)[C@@]1(O)CCC1=CC(=O)OC1O (stereo not given in full) | inactive |  |
| C/C=C/C=C/C(O)=C1/C(=O)[C@]2(C)C3/C(=C(O)/C=C/C=C/C)C(=O)C4(C)C1[C@]1(C)O[C@@]4(O)[C@@]3(C)O[C@@]12O | inactive |  |
| CC(C)=C1CC2[C@](C)(CC[C@@H](OC(=O)C3(C)OC3C)[C@@]2(C)O)CC1=O (stereo not given in full) | inactive |  |
| COc1cc(C2c3cc(O)c(OC)cc3CC(CO)C2CO)ccc1O (stereo not given) | inactive |  |
| COc1ccc(/C=C/C(=O)O[C@H]2[C@@H]3C=CO[C@@H](O[C@@H]4O[C@H](CO)[C@@H](O)[C@H](O)[C@H]4O)[C@@H]3[C@@]3(CO)O[C@@H]23)cc1O | inactive |  |
| O=C(/C=C/c1ccccc1)OC[C@H]1O[C@@H](OC(=O)c2cc(O)c(O)c(O)c2)[C@H](O)[C@@H](O)[C@@H]1O | inactive |  |
| CCC(O)C(C)C1CCC(C(C)C(=O)O)O1 (stereo not given) | inactive |  |
| CCOc1ncc(S(=O)(=O)N2CCN(CC)CC2)cc1-c1nc2c(CC)n(CCOC)nc2c(=O)[nH]1 | inactive |  |
| C=C[C@@](C)(CCC=C(C)C)O[C@@H]1O[C@H](CO[C@@H]2OC[C@H](O)[C@H](O)[C@H]2O)[C@@H](O)[C@H](O)[C@H]1O | inactive |  |
| CC12CCC(=O)C=C1C(O)CC1C2C(O)CC2(C)C1CC[C@]2(O)C(=O)CO (stereo not given in full) |  | inactive [at 9.27 µM] |
| COc1ccc(S(=O)(=O)Nc2c(C)cc(C)cc2C)cc1 | inactive |  |
| CC1(C)CC[C@]2(C(=O)O)[C@H](O)C[C@]3(C)C(=CCC4[C@@]5(C)CC[C@H](O[C@@H]6O[C@H](CO[C@@H]7OC[C@H](O)[C@H](O)[C@H]7O[C@@H]7OC[C@H](O)[C@H](O)[C@H]7O)[C@@H](O)[C@H](O)[C@H]6O)C(C)(C)C5CC[C@]43C)[C@@H]2C1 (stereo not given in full) |  | inactive [at 9.27 µM] |
| CC(=O)[C@@H]1CC[C@]2(C(=O)O)CC[C@]3(C)C(CCC4[C@@]5(C)CC[C@H](O)C(C)(C)C5CC[C@]43C)C12 (stereo not given in full) | inactive |  |
| CC1(CO)CC(O)C2(C)CCC3(C)C(=CCC4C5(C=O)CCC(OC6OC(C(=O)O)C(O)C(O)C6OC6OC(C(=O)O)C(O)C(O)C6O)C(C)(C)C5CCC43C)C2C1 (stereo not given) |  | inactive [at 9.27 µM] |
| CCC[C@@H]1C[C@@H](C(=O)N[C@@H]([C@H]2O[C@H](SC)[C@H](O)[C@@H](O)[C@@H]2O)[C@@H](C)O)N(C)C1 | inactive |  |
| COc1cc(C2Oc3c(OC)cc(CCCO)cc3C2CO)ccc1O[C@H]1O[C@H](C)[C@@H](O)[C@H](O)[C@@H]1O (stereo not given in full) | inactive |  |
| C/C(=C\CCC(C)(C)O)CCO[C@@H]1O[C@H](CO[C@@H]2O[C@@H](C)[C@H](O)[C@@H](O)[C@H]2O)[C@@H](O)[C@H](O)[C@H]1O | inactive |  |
| COc1c2c(c(C)c3c1C(=O)OC3)OC1(C)CC(O)C34OC(OC)(OC3(C)C)C(O)CC4(C)C1C2 (stereo not given) | inactive |  |
